# Data: PubChem BioAssay (NCATS)
# Unmarked numbers belong to inactive results. Results filed as inconclusive are left out. A call without a number means that no potency is given here. Activity calls are given as the source filed them. Unless noted, calls come from the whole dose curve; as a rule, active = well fitted curve in the direction sought with a large enough effect; inconclusive = small, poorly fitted or top-dose-only effect, or another doubt; inactive = no such curve, though single readings can be large; an effect the other way counts as inactive or inconclusive.
# Legend:
# [1] = target: ATP-dependent 6-phosphofructokinase (Trypanosoma brucei brucei) (UniProt O15648); experiment: qHTS Assay to Find Inhibitors of T. brucei phosphofructokinase: hit validation (AID 492961);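 note: luminescence reports ADP formed as PFK phosphorylates fructose-6-phosphate with ATP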; settings: T. brucei PFK, ADP-Glo luminescence; series mostly up to 24.3 µM
# Procedure, shortened: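 Compounds titrated; %activity normalized to 0x and 1x enzyme controls, curve-fitted. Readout: ADP-Glo luminescence after 45 min room-temperature reaction of 1.25 nM PFK, 0.1 mM ATP, 0.5 mM F6P, pH 8.0.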
# 7G8 = experiment: qHTS profiling for inhibitors of Plasmodium falciparum proliferation (AID 504749); note: nearly all actives have a fitted effect of over 60% in size; note: potency is the fitted concentration of half-maximal effect; settings: P. falciparum in erythrocytes, SYBR Green DNA, 72 h; series mostly up to 12.8 µM
# Procedure, shortened: (§1)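 SYBR Green fluorescence (ex 485 nm, em 535 nm) reports parasite DNA after 72 h compound exposure of infected red cells at 0.3% parasitemia, 2.5% hematocrit; signal normalized to 0.29 uM artemisinin and vehicle wells.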
# AA1029 = experiment: as above; settings: P. falciparum in erythrocytes, SYBR Green DNA, 72 h; series mostly up to 12.8 µM
# Procedure, shortened: as §1
# CP194 = experiment: as above; settings: P. falciparum in erythrocytes, SYBR Green DNA, 72 h; series mostly up to 12.8 µM
# Procedure, shortened: as §1
# CP203 = experiment: as above; settings: P. falciparum in erythrocytes, SYBR Green DNA, 72 h; series mostly up to 12.8 µM
# Procedure, shortened: as §1
# CP215 = experiment: as above; settings: P. falciparum in erythrocytes, SYBR Green DNA, 72 h; series mostly up to 12.8 µM
# Procedure, shortened: as §1
# CP265 = experiment: as above; settings: P. falciparum in erythrocytes, SYBR Green DNA, 72 h; series mostly up to 12.8 µM
# Procedure, shortened: as §1
# CP335 = experiment: as above; settings: P. falciparum in erythrocytes, SYBR Green DNA, 72 h; series mostly up to 12.8 µM
# Procedure, shortened: as §1
# DFO2036 = experiment: as above; settings: P. falciparum in erythrocytes, SYBR Green DNA, 72 h; series mostly up to 12.8 µM
# Procedure, shortened: as §1
# DIV14 = experiment: as above; settings: P. falciparum in erythrocytes, SYBR Green DNA, 72 h; series mostly up to 12.8 µM
# Procedure, shortened: as §1
# GB4 = experiment: as above; settings: P. falciparum in erythrocytes, SYBR Green DNA, 72 h; series mostly up to 12.8 µM
# Procedure, shortened: as §1
# [2] = target: Luciferin 4-monooxygenase (Photinus pyralis) (UniProt P08659); experiment: Biochemical firefly luciferase enzyme assay for NPC (AID 624030);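 note: purified P. pyralis luciferase at 10 nM with luciferin and ATP substrate; nearly all actives have a fitted effect of over 70% in size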; settings: purified P. pyralis luciferase, luminescence, 5 min; series mostly up to 24.9 µM
# Procedure, shortened: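 Purified P. pyralis luciferase at 10 nM in 50 mM Tris Acetate (final), luminescence read within 5 minutes of enzyme addition to compounds. Activity normalised to PTC124 versus DMSO; concentration-response curves classed by r2, magnitude and activity.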
# [3] = S16 Schwann cell PMP22 intronic element firefly luciferase assay (AID 624032); settings: S16 rat Schwann cells, PMP22 element FLuc, 24 h; series mostly up to 25.7 µM; note: nearly all actives have a fitted effect of over 30% in size; note: potency is the fitted concentration of half-maximal effect
# Procedure, shortened: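 Rat S16 Schwann cells stably carrying firefly luciferase driven by a PMP22 intronic element, in 10% FBS, treated 24 h at 37 C. ONE-Glo luminescence normalized to PTC124 control and DMSO (0%); curves classed by r2, magnitude and activity.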
# [4] = target: Cytochrome P450 3A4 (Homo sapiens) (UniProt P08684); experiment: qHTS Assay for Inhibitors and Substrates of Cytochrome P450 3A4 (AID 884); settings: recombinant CYP3A4, Luciferin-PPXE luminescence; series mostly up to 57.1 µM; note: nearly all actives have a fitted effect of over 50% in size; note: potency is the fitted concentration of half-maximal effect
# Procedure, shortened: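 Luminescent readout of luciferin produced by CYP3A4 (20 nM) dealkylation of Luciferin-PPXE, 25 uM (its KM). NADPH-driven reaction ran 60 min at RT after 10 min compound preincubation; data scaled to 57 uM ketoconazole as 100% inhibition.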
# [5] = target: Cytochrome P450 3A4 (Homo sapiens) (UniProt P08684); experiment: qHTS Assay for Activators of Cytochrome P450 3A4 (AID 885); settings: recombinant CYP3A4, Luciferin-PPXE luminescence, 60 min; series mostly up to 57.1 µM; note: nearly all actives have a fitted effect of over 65% in size
# Procedure, shortened: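 Activators are scored by enhanced luminescence from CYP3A4 conversion of luciferin-PPXE (25uM, equal to KM) to luciferin, after 60 min at RT with an NADPH-regenerating system.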
# [6] = Confirmation and Secondary Assay for Modulators of Hemoglobin Beta Chain Splicing at IVS2 654 locus (AID 910); settings: HeLa EGFP-654 splicing reporter, GFP fluorescence, 48 h; series mostly up to 46.1 µM;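 note: HeLa cells stably carrying EGFP split by mutant beta-globin IVS2-654 intron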
# Procedure, shortened: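 HeLa cells stably expressing EGFP interrupted by β-globin IVS2-654 intron, seeded overnight in Opti-MEM/2% FCS, then treated 2 days at 37 °C. Restored splicing read as total peak GFP intensity per well by laser scanning cytometry (488 nm excitation, 500–520 nm emission); 500 nM antisense PNA as control.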
# [7] = Confirmation and Secondary Assay for Modulators of Hemoglobin Beta Chain Splicing at IVS2 705 locus (AID 930); settings: HeLa EGFP-705 splicing reporter, GFP fluorescence, 48 h; series mostly up to 46.1 µM;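 note: HeLa cells stably expressing the EGFP-705 splicing reporter; GFP fluorescence per well restored by corrected splicing of the IVS2-705 intron in EGFP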
# Procedure, shortened: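 Assay measures total GFP intensity per well in HeLa EGFP-705 cells after 2 days with compound; mis-splicing normally truncates EGFP, so fluorescence indicates corrected splicing.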
# [8] = target: Cytochrome P450 2D6 (Homo sapiens) (UniProt P10635); experiment: qHTS Assay for Inhibitors and Substrates of Cytochrome P450 2D6 (AID 891); settings: recombinant CYP2D6, luciferin-ME EGE luminescence; series mostly up to 57.1 µM; note: nearly all actives have a fitted effect of over 60% in size; note: potency is the fitted concentration of half-maximal effect
# Procedure, shortened: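 Luminescent read-out of luciferin formed by 5 nM human CYP2D6 demethylating 30 uM Luciferin-ME EGE (Km level) over 60 min at room temperature after NADPH regeneration addition. Data normalized to full inhibition by 1.43 uM quinidine.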
# [9] = S16 Schwann cell PMP22 intronic element beta-lactamase assay (AID 624044; calls by dose curve; note: nearly all actives have a fitted effect of over 15% in size); settings: S16 rat Schwann cells, PMP22 element beta-lactamase FRET, 24 h; series mostly up to 17.1 µM
# Procedure, shortened: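 Beta-lactamase reporter under a PMP22 intronic regulatory element in stable S16 rat Schwann cells; 24 h compound exposure. 460 nm blue signal normalized between DMSO (0%) and potassium clavulanate, with 535 nm FRET tracking viability; curves classed by r2 and response.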
# [10] = target: Cytochrome P450 2C9 (Homo sapiens) (UniProt P11712); experiment: qHTS Assay for Inhibitors and Substrates of Cytochrome P450 2C9 (AID 883); settings: recombinant CYP2C9, luciferin-H luminescence, 60 min; series mostly up to 25.6 µM; note: nearly all actives have a fitted effect of over 60% in size; note: potency is the fitted concentration of half-maximal effect
# Procedure, shortened: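 Human CYP2C9 (10nM) with Luciferin-H at 100uM (its KM) in 25mM KPO4; compound preincubated 10 min at 37C, then NADPH regeneration for 60 min at 37C. Luciferin read by luminescence after detection reagent; normalized to 57uM sulphaphenazole as full inhibition.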
# Cytochrome P450 2D6 (Homo sapiens), sequence (P10635 whole entry, looked up): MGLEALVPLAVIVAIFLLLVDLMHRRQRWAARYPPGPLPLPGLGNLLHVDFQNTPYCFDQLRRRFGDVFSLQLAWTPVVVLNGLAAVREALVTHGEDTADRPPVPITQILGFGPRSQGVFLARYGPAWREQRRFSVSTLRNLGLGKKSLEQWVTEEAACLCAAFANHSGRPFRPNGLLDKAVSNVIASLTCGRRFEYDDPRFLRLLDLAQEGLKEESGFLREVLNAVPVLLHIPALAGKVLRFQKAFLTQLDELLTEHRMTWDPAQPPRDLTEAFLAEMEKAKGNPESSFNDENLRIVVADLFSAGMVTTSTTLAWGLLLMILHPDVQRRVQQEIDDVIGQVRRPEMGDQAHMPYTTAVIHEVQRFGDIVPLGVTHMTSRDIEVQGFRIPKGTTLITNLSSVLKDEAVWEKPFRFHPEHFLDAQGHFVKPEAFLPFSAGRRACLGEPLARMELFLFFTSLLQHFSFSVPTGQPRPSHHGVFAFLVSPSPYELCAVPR
# Cytochrome P450 3A4 (Homo sapiens), sequence (P08684 whole entry, looked up): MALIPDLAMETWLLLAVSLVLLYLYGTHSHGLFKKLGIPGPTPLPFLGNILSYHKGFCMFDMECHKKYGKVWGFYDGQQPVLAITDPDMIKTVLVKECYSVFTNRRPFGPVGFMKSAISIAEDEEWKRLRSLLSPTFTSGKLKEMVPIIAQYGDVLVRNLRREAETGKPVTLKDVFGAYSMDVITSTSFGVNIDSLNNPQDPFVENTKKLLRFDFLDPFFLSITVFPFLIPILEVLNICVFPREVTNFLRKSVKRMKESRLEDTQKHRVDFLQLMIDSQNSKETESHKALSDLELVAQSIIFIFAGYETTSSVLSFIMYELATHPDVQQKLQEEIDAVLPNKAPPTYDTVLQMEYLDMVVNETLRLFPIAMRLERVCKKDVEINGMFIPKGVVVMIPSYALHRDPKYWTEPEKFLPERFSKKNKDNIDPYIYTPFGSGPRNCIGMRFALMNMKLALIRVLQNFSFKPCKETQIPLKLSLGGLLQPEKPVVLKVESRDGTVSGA
# ATP-dependent 6-phosphofructokinase (Trypanosoma brucei brucei), sequence (O15648 whole entry, looked up): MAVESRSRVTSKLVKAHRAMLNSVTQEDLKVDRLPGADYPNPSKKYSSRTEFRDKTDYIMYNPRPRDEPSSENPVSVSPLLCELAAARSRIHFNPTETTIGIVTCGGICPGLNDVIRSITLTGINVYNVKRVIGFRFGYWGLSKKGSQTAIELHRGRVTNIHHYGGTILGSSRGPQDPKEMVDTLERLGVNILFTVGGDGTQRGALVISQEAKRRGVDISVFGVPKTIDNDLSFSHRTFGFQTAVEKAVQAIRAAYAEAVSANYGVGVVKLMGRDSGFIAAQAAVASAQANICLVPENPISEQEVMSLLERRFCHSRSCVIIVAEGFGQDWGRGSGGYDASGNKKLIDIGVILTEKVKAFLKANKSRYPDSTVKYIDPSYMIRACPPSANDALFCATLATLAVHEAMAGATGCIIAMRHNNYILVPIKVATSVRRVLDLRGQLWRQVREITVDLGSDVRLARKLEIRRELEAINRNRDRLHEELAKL
# Cytochrome P450 2C9 (Homo sapiens), sequence (P11712 whole entry, looked up): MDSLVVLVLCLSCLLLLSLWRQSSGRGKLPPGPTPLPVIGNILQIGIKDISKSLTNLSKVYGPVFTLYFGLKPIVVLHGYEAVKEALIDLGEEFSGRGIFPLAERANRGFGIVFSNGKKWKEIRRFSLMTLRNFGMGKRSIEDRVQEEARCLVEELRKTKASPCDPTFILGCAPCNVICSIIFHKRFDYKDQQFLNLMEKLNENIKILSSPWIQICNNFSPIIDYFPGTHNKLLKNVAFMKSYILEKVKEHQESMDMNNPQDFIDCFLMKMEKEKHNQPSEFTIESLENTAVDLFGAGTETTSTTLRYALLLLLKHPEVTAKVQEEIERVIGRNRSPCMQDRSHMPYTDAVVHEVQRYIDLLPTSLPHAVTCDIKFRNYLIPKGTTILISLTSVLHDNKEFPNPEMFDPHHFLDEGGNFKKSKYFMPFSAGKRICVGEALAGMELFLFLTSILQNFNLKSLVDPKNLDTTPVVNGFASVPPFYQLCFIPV
# Luciferin 4-monooxygenase (Photinus pyralis), sequence (P08659 whole entry, looked up): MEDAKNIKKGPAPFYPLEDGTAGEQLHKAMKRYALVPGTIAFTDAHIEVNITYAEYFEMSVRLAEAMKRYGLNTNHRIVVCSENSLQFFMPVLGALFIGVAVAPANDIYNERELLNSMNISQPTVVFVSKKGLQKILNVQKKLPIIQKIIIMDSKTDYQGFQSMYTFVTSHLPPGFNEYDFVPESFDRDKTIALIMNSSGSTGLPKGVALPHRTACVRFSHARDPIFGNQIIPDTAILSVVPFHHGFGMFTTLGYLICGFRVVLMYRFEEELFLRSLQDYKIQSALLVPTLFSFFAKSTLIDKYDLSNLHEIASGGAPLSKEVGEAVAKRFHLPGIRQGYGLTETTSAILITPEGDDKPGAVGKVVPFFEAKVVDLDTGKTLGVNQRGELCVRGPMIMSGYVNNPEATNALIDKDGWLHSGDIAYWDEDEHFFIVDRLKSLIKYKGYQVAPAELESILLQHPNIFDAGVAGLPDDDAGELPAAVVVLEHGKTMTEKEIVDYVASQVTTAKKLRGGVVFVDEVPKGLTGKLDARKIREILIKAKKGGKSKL
compound,measurement,setting,value
CCN[C@@H]1CN(CCCOC)S(=O)(=O)c2sc(S(N)(=O)=O)cc21,outcome,[1],inactive
same,Potency,7G8,inactive
same,Potency,AA1029,inactive
same,Potency,CP194,inactive
same,Potency,CP203,inactive
same,Potency,CP215,inactive
same,Potency,CP265,inactive
same,Potency,CP335,inactive
same,Potency,DFO2036,inactive
same,Potency,DIV14,inactive
same,Potency,GB4,inactive
CO[C@H]1[C@@H](OC(N)=O)[C@H](O)[C@@H](Oc2ccc3c(O)c(NC(=O)c4ccc(O)c(CC=C(C)C)c4)c(=O)oc3c2C)OC1(C)C,outcome,[1],inactive
same,Potency,[2],inactive
same,Potency,[3],inactive
same,Potency,7G8,inactive
same,Potency,AA1029,inactive
same,Potency,CP194,inactive
same,Potency,CP203,inactive
same,Potency,CP215,inactive
same,Potency,CP265,inactive
same,Potency,CP335,inactive
same,Potency,DFO2036,inactive
same,Potency,DIV14,inactive
same,Potency,GB4,inactive
COc1cc2cc3c4cc(OC)c(OC)cc4cc[n+]3c(C)c2cc1OC,Potency,[4],15.8 µM (active)
same,Potency,[5],inactive
same,Potency,[6],inactive
same,Potency,[7],inactive
C[C@H](NCCC(c1ccccc1)c1ccccc1)c1ccccc1,Potency,[5],inactive
same,Potency,[8],0.158 µM (active)
Cc1cccc(CN2CCN([C@@H](c3ccccc3)c3ccc(Cl)cc3)CC2)c1,Potency,[8],3.16 µM (active)
same,outcome,[1],inactive
same,Potency,[2],inactive
same,Potency,[9],inactive
same,Potency,7G8,3.55 µM (active)
same,Potency,CP194,inactive
same,Potency,CP203,inactive
same,Potency,CP215,inactive
same,Potency,DFO2036,inactive
CCC[C@H]1C[C@H](C(=O)N[C@H]([C@@H]2O[C@H](SC)[C@@H](O)[C@H](O)[C@@H]2O)[C@H](C)O)N(C)C1,Potency,[10],inactive
CN1CCO[C@H](c2ccccc2)c2ccccc2C1,Potency,[2],inactive
same,Potency,[3],inactive
same,Potency,[9],inactive
same,Potency,7G8,inactive
same,Potency,CP215,inactive
Cc1cccc(C)c1NC(=O)[C@H](C)N,outcome,[1],inactive
same,Potency,[2],inactive
same,Potency,[3],inactive
same,Potency,[9],inactive
same,Potency,7G8,inactive
same,Potency,AA1029,inactive
same,Potency,CP265,inactive
same,Potency,CP335,inactive
CCOC(=O)O[C@@H](C)OC(=O)[C@@H]1N2C(=O)[C@@H](NC(=O)[C@@H](N)c3ccccc3)[C@H]2SC1(C)C,outcome,[1],inactive
same,Potency,[2],inactive
same,Potency,[3],inactive
same,Potency,7G8,inactive
same,Potency,AA1029,inactive
same,Potency,CP194,inactive
same,Potency,CP203,inactive
same,Potency,CP215,inactive
same,Potency,CP265,inactive
same,Potency,CP335,inactive
same,Potency,DFO2036,inactive
same,Potency,DIV14,inactive
same,Potency,GB4,inactive
CCN(CCCCOC(=O)c1ccc(OC)c(OC)c1)[C@@H](C)Cc1ccc(OC)cc1,outcome,[1],inactive
same,Potency,[2],inactive
same,Potency,[3],inactive
same,Potency,AA1029,inactive
same,Potency,CP215,inactive
same,Potency,DFO2036,inactive
same,Potency,GB4,inactive
Cc1ccsc1/C=C\C1=NCCCN1C,outcome,[1],inactive
same,Potency,[2],inactive
same,Potency,[3],inactive
same,Potency,7G8,inactive
same,Potency,AA1029,inactive
same,Potency,CP194,inactive
same,Potency,CP203,inactive
same,Potency,CP215,inactive
same,Potency,CP265,inactive
same,Potency,DIV14,inactive
same,Potency,GB4,inactive
CC[C@H](Cc1c(I)cc(I)c(N)c1I)C(=O)O,outcome,[1],inactive
same,Potency,[9],inactive
same,Potency,7G8,inactive
same,Potency,AA1029,inactive
same,Potency,CP194,inactive
same,Potency,CP203,inactive
same,Potency,CP215,inactive
same,Potency,CP265,inactive
same,Potency,CP335,inactive
same,Potency,DFO2036,inactive
same,Potency,DIV14,inactive
same,Potency,GB4,inactive
CCOC(=O)Oc1c(OC)cc(C(=O)O[C@H]2C[C@H]3CN4CCc5c([nH]c6cc(OC)ccc56)[C@@H]4C[C@H]3[C@@H](C(=O)OC)[C@@H]2OC)cc1OC,outcome,[1],inactive
same,Potency,[9],inactive
same,Potency,7G8,2.51 µM (active)
same,Potency,DIV14,5.73 µM (active)
same,Potency,GB4,6.42 µM (active)
C#C[C@]1(O)CC[C@@H]2[C@H]3CCC4=CCCC[C@@H]4[C@@H]3CC[C@@]21C,outcome,[1],inactive
same,Potency,[2],inactive
same,Potency,[3],5.49 µM (active)
same,Potency,[9],inactive
same,Potency,7G8,inactive
same,Potency,AA1029,inactive
same,Potency,CP194,inactive
same,Potency,CP203,inactive
same,Potency,CP215,inactive
same,Potency,CP265,inactive
same,Potency,CP335,inactive
same,Potency,DIV14,inactive
same,Potency,GB4,inactive
CCN(CC)CCOC(=O)[C@@H](Cc1cccc2ccccc12)C[C@@H]1CCCO1,outcome,[1],inactive
same,Potency,[3],inactive
same,Potency,AA1029,inactive
same,Potency,CP194,inactive
same,Potency,CP203,inactive
same,Potency,CP215,inactive
same,Potency,CP265,inactive
same,Potency,CP335,inactive
same,Potency,DFO2036,inactive
same,Potency,GB4,inactive
C[C@@H](C(=O)O)c1ccc(N2Cc3ccccc3C2=O)cc1,Potency,[10],inactive
same,Potency,[4],inactive
CC#C[C@@]1(O)CC[C@H]2[C@@H]3CCC4=CC(=O)CCC4=C3[C@H](c3ccc(N(C)C)cc3)C[C@]21C,Potency,[10],3.98 µM (active)
CCN1CCC[C@@H](OC(=O)C(c2ccccc2)c2ccccc2)C1,Potency,[5],inactive
same,outcome,[1],inactive
same,Potency,[2],inactive
same,Potency,[9],inactive
same,Potency,DFO2036,inactive
CS(=O)(=O)Nc1cccc(-c2nc(Nc3ccccc3)c3ccccc3n2)c1,Potency,[5],inactive
same,Potency,[6],inactive
same,Potency,[7],inactive
C[C@@H](CNC1CCCCC1)OC(=O)c1ccccc1,outcome,[1],inactive
same,Potency,[2],inactive
same,Potency,[3],inactive
same,Potency,7G8,0.891 µM (active)
same,Potency,DIV14,3.61 µM (active)
same,Potency,GB4,4.55 µM (active)
Nc1ncnc2c1ncn2[C@@H]1O[C@H](COP(=O)(O)O)[C@@H](O)[C@@H]1O,Potency,[10],inactive
same,Potency,[4],inactive
same,Potency,[8],inactive
Clc1ccc(CC[C@H](Cn2ccnc2)Sc2c(Cl)cccc2Cl)cc1,Potency,[10],0.0126 µM (active)
same,Potency,[5],inactive
same,Potency,[8],1.26 µM (active)
same,Potency,[9],inactive
same,Potency,7G8,0.891 µM (active)
same,Potency,CP194,6.42 µM (active)
same,Potency,CP203,6.42 µM (active)
same,Potency,DIV14,3.22 µM (active)
same,Potency,GB4,3.22 µM (active)
